Test results: PubChem BioAssay (Tox21)
Records with an inconclusive call do not appear. Activity calls are given as the source filed them. Unless noted, the call rests on the fitted dose curve; in most records, active means well fitted curve in the direction sought with a large enough effect in the repeat runs; inconclusive means weak or mixed curves; inactive means no such curve, though single readings can be large; an effect the other way counts as inactive or inconclusive.

What was measured:
[1] = qHTS assay to identify small molecule agonists of the vitamin D receptor (VDR) signaling pathway - cell viability counter screen (AID 743224); further: series mostly up to about 63 µM; nearly all actives have a fitted effect of over 50% in size
In short: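 Plated VDR-bla cells (4 h, 37C) received compound, incubated 16 h, then LiveBLAzer substrate 2 h RT; CellTiter-Glo added afterwards, luminescence read at 30 min.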

[2] = qHTS assay to identify small molecule agonists of the NFkB signaling pathway - cell viability counter screen (AID 1159515; calls by dose curve; further: series mostly up to about 61 µM; nearly all actives have a fitted effect of over 55% in size)
In short: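 Using the same wells as the NFkB reporter read, ME-180 NFkB-bla cells given compounds for 5 hr were assessed for viability via CellTiter-Glo, with luminescence taken after a 30 min room-temperature incubation.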

[3] = qHTS assay to identify small molecule agonists of the endoplasmic reticulum stress response signaling pathway (AID 1159516; active means well fitted activation curve with a large enough effect in the signal ratio in the repeat runs, not every such curve was filed as active; the % refers to the signal ratio)
In short: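 An ESRE-bla HeLa cell assay: compounds were pin-transferred from DMSO onto overnight-plated cells and left 5 hr at 37 C. Substrate was then loaded for 2 hr at room temperature before reading fluorescence at 460 nm and 530 nm.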

[4] = qHTS assay to identify small molecule antagonists of the retinoid-related orphan receptor gamma (ROR-gamma) signaling pathway - cell viability counter screen (AID 1159520); further: nearly all actives have a fitted effect of over 50% in size
In short: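 Tet-on ROR gamma CHO cells (1,000/well) were plated 4 hr, given compounds in DMSO for 2 hr at 37 C, then induced with 1 uM final doxycycline for 16 hr. Viability was read as ATP by CellTiter-Glo luminescence after 30 min.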

[5] = biological target: Nuclear receptor ROR-gamma (Homo sapiens) (UniProt P51449); assay: qHTS assay to identify small molecule antagonists of the retinoid-related orphan receptor gamma (ROR-gamma) signaling pathway (AID 1159521;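 further: CHO cells with doxycycline inducible ROR-gamma driving an RORE luciferase reporter; top concentration of the series differs between compounds; nearly all actives have a fitted effect of over 50% in size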)
In short: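 Decreased RORE-driven luciferase luminescence indicates antagonism. Tet-on RORγ CHO cells received compound, then 1 uM final doxycycline 2 h later; signal read after 16 h incubation.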

[6] = qHTS assay to identify small molecule agonists of the AP-1 signaling pathway - cell viability counter screen (AID 1159525; calls by dose curve; further: nearly all actives have a fitted effect of over 55% in size)
In short: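 ME-180 AP-1-bla, 2500 cells/well, Opti-MEM + 0.5% dialyzed FBS; overnight 37 °C; cpd 15-pt titration, 5 h 37 °C; CellTiter-Glo 30 min RT; luminescence read; normalised to TOAB and DMSO controls.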

[7] = qHTS assay to identify small molecule agonists of the AP-1 signaling pathway (AID 1159526; calls by dose curve)
[8] = biological target: Retinoic acid receptor RXR-alpha (Homo sapiens) (UniProt P19793); assay: qHTS assay to identify small molecule agonists of the RXR signaling pathway (AID 1159527; calls by dose curve; further: nearly all actives have a fitted effect of over 35% in size)
Sequence of Retinoic acid receptor RXR-alpha (Homo sapiens) (P19793 whole entry, looked up): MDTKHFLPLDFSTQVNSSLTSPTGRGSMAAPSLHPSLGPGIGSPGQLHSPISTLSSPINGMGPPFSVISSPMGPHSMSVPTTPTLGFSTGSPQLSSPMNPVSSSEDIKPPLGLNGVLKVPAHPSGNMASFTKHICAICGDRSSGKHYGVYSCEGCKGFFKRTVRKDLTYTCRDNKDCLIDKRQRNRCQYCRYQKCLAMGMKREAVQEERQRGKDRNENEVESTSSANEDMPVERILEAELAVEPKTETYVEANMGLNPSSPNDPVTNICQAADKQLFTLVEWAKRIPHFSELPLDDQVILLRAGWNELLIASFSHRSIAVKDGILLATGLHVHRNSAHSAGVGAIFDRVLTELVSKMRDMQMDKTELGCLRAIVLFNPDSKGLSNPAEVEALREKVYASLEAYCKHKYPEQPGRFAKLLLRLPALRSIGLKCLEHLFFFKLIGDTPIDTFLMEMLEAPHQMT
In short: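 16 hr incubation of compound-treated RXR-alpha-UAS-bla HEK 293T cells (2% charcoal-stripped FBS, 37 C) preceded a 2 hr room-temperature LiveBLAzer FRET substrate step and blue/green fluorescence measurement.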

[9] = qHTS assay to identify small molecule agonists of the RXR signaling pathway - cell viability counter screen (AID 1159529);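 further: HEK 293T cells carrying an RXR-alpha UAS beta-lactamase reporter; series mostly up to about 77 µM; nearly all actives have a fitted effect of over 50% in size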
In short: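 In this parallel viability measure, GeneBLAzer RXR-alpha HEK 293T cells (2% charcoal-stripped FBS) were given a 5 hr preincubation, treated with compounds 16 hr at 37 C, and read by CellTiter-Glo luminescence.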

[10] = qHTS assay to identify small molecule antagonists of the retinoid acid receptor (RAR) signaling pathway - cell viability counter screen (AID 1159551); further: nearly all actives have a fitted effect of over 35% in size
In short: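 Retinol-stimulated (1 uM final) C3RL4 cells, compound 6 h, 37 C; readout CellTiter-Glo luminescence (ATP) after 30 min RT incubation.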

[11] = qHTS assay to identify small molecule antagonists of the retinoic acid receptor (RAR) signaling pathway (AID 1159552; further: nearly all actives have a fitted effect of over 50% in size)
In short: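 C3RL4 RARE-luc cells, overnight plating; retinol 1 uM final added right after compound; 6 hr 37 C; luciferase read at 30 min RT.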

[12] = qHTS assay to identify small molecule agonists of the retinoic acid receptor (RAR) signaling pathway (AID 1159553)
In short: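 Reporter readout comes from luciferase under RARE control in C3RL4 cells; compound exposure lasts 6 hr at 37 C in 5% CO2, and luminescence is recorded following a 30 min room-temperature incubation with reagent.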

[13] = qHTS assay to identify small molecule antagonists of the estrogen related receptor (ERR) signaling pathway from Tox21 library - cell viability counter screen (AID 1224834); further: nearly all actives have a fitted effect of over 30% in size
In short: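 After 17.5 h of compound exposure at 37 C, ERR cells are incubated with CellTiter-Fluor for 30 min and fluorescence intensity serves as the viability measure.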

[14] = biological target: Luciferin 4-monooxygenase (Photinus pyralis) (UniProt P08659); assay: qHTS assay to identify small molecule inhibitors of firefly luciferase (AID 1224835); further: series mostly up to about 120 µM; nearly all actives have a fitted effect of over 25% in size
Sequence of Luciferin 4-monooxygenase (Photinus pyralis) (P08659 whole entry, looked up): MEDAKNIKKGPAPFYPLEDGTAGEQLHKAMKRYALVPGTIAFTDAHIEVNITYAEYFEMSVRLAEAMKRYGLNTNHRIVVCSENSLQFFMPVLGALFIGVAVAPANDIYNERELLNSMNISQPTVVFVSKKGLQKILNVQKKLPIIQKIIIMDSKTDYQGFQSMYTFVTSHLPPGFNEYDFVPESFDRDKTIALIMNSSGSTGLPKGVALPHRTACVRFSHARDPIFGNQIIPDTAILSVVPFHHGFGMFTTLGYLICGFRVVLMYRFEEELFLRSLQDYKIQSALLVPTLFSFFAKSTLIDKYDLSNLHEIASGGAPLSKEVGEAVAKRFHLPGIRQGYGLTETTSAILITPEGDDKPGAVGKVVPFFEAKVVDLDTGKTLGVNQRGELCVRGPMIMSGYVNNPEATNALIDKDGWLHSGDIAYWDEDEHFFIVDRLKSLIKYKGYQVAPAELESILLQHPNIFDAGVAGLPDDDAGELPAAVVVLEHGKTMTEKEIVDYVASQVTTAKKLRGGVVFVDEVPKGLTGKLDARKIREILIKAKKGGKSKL
In short: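 Quantitative HTS format; KM concentrations of both substrates. Purified P. pyralis FLuc activity quantified from luminescence images.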

[15] = qHTS assay to identify small molecule agonists of the constitutive androstane receptor (CAR) signaling pathway - cell viability counter screen (AID 1224836); further: series mostly up to about 92 µM; nearly all actives have a fitted effect of over 45% in size
In short: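 Using CellTiter-Fluor, viability of HepG2 cells harbouring hCAR and CYP2B6-2.2kb was measured following 23 h incubation with a 15-concentration compound series plus PK11195 (0.75 uM final).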

[16] = qHTS assay to identify small molecule antagonists of the constitutive androstane receptor (CAR) signaling pathway - cell viability counter screen (AID 1224837); further: series mostly up to about 92 µM; nearly all actives have a fitted effect of over 45% in size
In short: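 Counter screen run in HepG2-CYP2B6-hCAR cells: 4 hr settle, compound titration (15 concentrations) with 50 nM CITCO, 23 hr at 37 C/5% CO2, CellTiter-Fluor fluorescence.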

[17] = biological target: Nuclear receptor subfamily 1 group I member 3 (Homo sapiens) (UniProt Q14994); assay: qHTS assay to identify small molecule antagonists of the constitutive androstane receptor (CAR) signaling pathway (AID 1224838);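 further: HepG2 cells stably expressing hCAR with CYP2B6 luciferase reporter stimulated by CITCO; nearly all actives have a fitted effect of over 40% in size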
Sequence of Nuclear receptor subfamily 1 group I member 3 (Homo sapiens) (Q14994 whole entry, looked up): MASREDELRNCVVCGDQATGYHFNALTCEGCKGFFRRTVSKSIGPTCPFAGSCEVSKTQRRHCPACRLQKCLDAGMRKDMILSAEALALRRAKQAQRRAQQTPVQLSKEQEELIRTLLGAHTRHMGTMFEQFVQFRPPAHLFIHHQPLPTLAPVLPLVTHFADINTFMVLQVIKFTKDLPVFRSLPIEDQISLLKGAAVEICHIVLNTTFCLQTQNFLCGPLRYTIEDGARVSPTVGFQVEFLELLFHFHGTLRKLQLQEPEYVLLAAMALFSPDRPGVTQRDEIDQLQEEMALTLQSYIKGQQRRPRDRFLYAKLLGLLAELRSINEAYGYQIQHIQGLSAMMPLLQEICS
In short: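 Cell line: HepG2 double-stable for hCAR and CYP2B6-2.2kb reporter. Agonist: CITCO, 50 nM final. Compounds: 15 concentrations, 24 h, 37 C. Detection: ONE-Glo luminescence.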

[18] = qHTS assay to identify small molecule antagonists of the vitamin D receptor (VDR) signaling pathway - cell viability counter screen (AID 743225); further: nearly all actives have a fitted effect of over 50% in size
In short: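 Parallel cytotoxicity test: VDR-UAS-bla HEK 293T, 3 nM (final) 1-alpha,25-dihydroxyvitamin D3 with test compound, 16 h, 37C. Endpoint is CellTiter-Glo luminescence in the same wells.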

[19] = qHTS assay to identify small molecule agonists of the endoplasmic reticulum stress response signaling pathway - cell viability counter screen (AID 1159517; calls by dose curve)
In short: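 CellTiter-Glo was added to wells already read for beta-lactamase FRET, and luminescence was recorded 30 min later. Cells: ESRE-bla HeLa, 1,500 per well, compound exposure 5 hr at 37 C.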

Measured: Potency

CCC(C(=O)OCCN1CCOC(c2ccccc2)C1C)c1ccccc1 (centres undefined)
not listed: [18] | [19]
inactive: all other assays above

O=Cc1cc2ccccc2o1
not listed: [5] | [6] | [12]
inactive: all other assays above

COc1cc2c(cc1OC)C(=O)C(CC1CCN(Cc3ccccc3)CC1)C2 (centres undefined)
not listed: [12] | [13]
inactive: all other assays above

Cc1ccc(C)c([N+](=O)[O-])c1
not listed: [10]
inactive: all other assays above

O=C(O)CCCCCC(=O)O
not listed: [12]
inactive: all other assays above

CCC[C@@H]1C[C@@H](C(=O)N[C@@H]([C@H]2O[C@H](SC)[C@H](O)[C@@H](O)[C@H]2O)[C@@H](C)O)N(C)C1
not listed: [6]
inactive: all other assays above
